The panel holds about 83,000 compounds, 20% with a hit somewhere; the sample as a whole holds those more often.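 Each cell line was grown in a 96-well plate and treated with one concentration of compound for 48 hours. Values below 10 were considered active.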 The source made the active and inactive calls. Where a SMILES comes first, the peptide text is derived from it. [ ]: non-standard residue; d: D form. ξ: configuration not given here. ξD = NC(CC(=O)O)C(=O)O
What was measured:
Test in all cases: NCI-60 one-dose screen, 48 h (100 = growth as untreated, 0 = no growth, -100 = all killed)
Conditions in all cases: 10 µM unless noted
SK-MEL-2 melanoma = tested on: SK-MEL-2 melanoma
EKVX NSCLC = tested on: EKVX NSCLC
SN12C renal = tested on: SN12C renal
UO-31 renal = tested on: UO-31 renal
TK-10 renal = tested on: TK-10 renal
CAKI-1 renal = tested on: CAKI-1 renal
A498 renal = tested on: A498 renal
CCRF-CEM leukemia = tested on: CCRF-CEM leukemia
MOLT-4 leukemia = tested on: MOLT-4 leukemia
ACHN renal = tested on: ACHN renal

Measured: growth

NC1=C(Br)C(=O)c2ncccc2C1=O
inactive: TK-10 renal 79.1% | A498 renal 113% | CCRF-CEM leukemia 10.5%
active: SK-MEL-2 melanoma -54.1% | EKVX NSCLC -14.2% | SN12C renal -84.8% | UO-31 renal -96.8% | CAKI-1 renal -81.2% | MOLT-4 leukemia -5.62%

O=C(c1ccccc1)C(Br)C(Br)c1ccccc1 (stereo not given)
inactive: SK-MEL-2 melanoma 75.5% | EKVX NSCLC 108% | SN12C renal 104% | TK-10 renal 103% | ACHN renal 18.8% | A498 renal 88.4% | MOLT-4 leukemia 47.5%
active: CAKI-1 renal -50.2% | CCRF-CEM leukemia -14%

C[n+]1ccccc1C[n+]1ccccc1
inactive: SK-MEL-2 melanoma 94.4% | SN12C renal 105% | UO-31 renal 90.5% | TK-10 renal 98.9% | ACHN renal 112% | CAKI-1 renal 114% | A498 renal 109% | CCRF-CEM leukemia 92.7% | MOLT-4 leukemia 83.6%

C1=C(c2ccccc2)c2ccccc2C1
inactive: SK-MEL-2 melanoma 94.4% | EKVX NSCLC 90.5% | UO-31 renal 68.8% | TK-10 renal 119% | ACHN renal 81.7% | CAKI-1 renal 76.4% | A498 renal 68.5% | MOLT-4 leukemia 92.4%

O=C(Cc1ccccc1)C(F)(F)F
inactive: SK-MEL-2 melanoma 107% | EKVX NSCLC 99.1% | SN12C renal 103% | UO-31 renal 93.7% | TK-10 renal 103% | CAKI-1 renal 89.8% | A498 renal 102% | CCRF-CEM leukemia 98.4% | MOLT-4 leukemia 82.7%

CCCCCCCCCCCCCCCCSC(=NCC)NCC
active: SK-MEL-2 melanoma -21.6% | UO-31 renal -13.2% | ACHN renal -21.6% | CAKI-1 renal -25.9% | CCRF-CEM leukemia -48.9% | MOLT-4 leukemia -47.7%
inactive: SN12C renal 18.6% | TK-10 renal 50.7% | A498 renal 67.4%

Cc1onc(-c2ccccc2)c1C(=O)N/N=C/c1cc(Cl)cc(Cl)c1O
active: UO-31 renal 1.5% | CAKI-1 renal 8.2%
inactive: SK-MEL-2 melanoma 37.7% | SN12C renal 33.1% | TK-10 renal 40.1% | ACHN renal 22.1% | A498 renal 81.2% | CCRF-CEM leukemia 21.9% | MOLT-4 leukemia 19.2%

CCCC[n+]1c(/C=C\c2c(OC)cc(OC)cc2OC)ccc2ccccc21
active: SK-MEL-2 melanoma -44.7% | SN12C renal 3.62% | UO-31 renal 1.45% | TK-10 renal -12.7% | ACHN renal 9.92% | CAKI-1 renal -41.6% | A498 renal -23.4% | CCRF-CEM leukemia 1.26% | MOLT-4 leukemia -22.5%

O=C(Cc1nc2cc(Cl)c(Cl)cc2nc1CC(=O)c1ccccc1)c1ccccc1
inactive: SK-MEL-2 melanoma 90.2% | EKVX NSCLC 51.4% | SN12C renal 75.4% | TK-10 renal 119% | ACHN renal 59.2% | CAKI-1 renal 68.6% | A498 renal 125% | CCRF-CEM leukemia 27.1% | MOLT-4 leukemia 28.9%

CCCCCC[C@@H](O)C/C=C\CCCCCCCC(=O)OCCOC
inactive: SK-MEL-2 melanoma 97.6% | EKVX NSCLC 79.1% | SN12C renal 98.3% | TK-10 renal 99.1% | CAKI-1 renal 103% | A498 renal 107% | CCRF-CEM leukemia 94.3% | MOLT-4 leukemia 122%

CCN(CC)c1ccc(/C=C\C(=O)c2ccc(NC(C)=O)cc2)cc1
inactive: SK-MEL-2 melanoma 76.8% | EKVX NSCLC 79.1% | SN12C renal 48.9% | TK-10 renal 92.4% | ACHN renal 61.4% | CAKI-1 renal 54.9% | A498 renal 71.6% | CCRF-CEM leukemia 82.9%

O=C(NOC(=O)c1ccccc1)c1ccccc1
inactive: SK-MEL-2 melanoma 97% | EKVX NSCLC 95.7% | SN12C renal 108% | TK-10 renal 97.8% | ACHN renal 101% | CAKI-1 renal 86.5% | A498 renal 94.6% | CCRF-CEM leukemia 70.6% | MOLT-4 leukemia 93%

Nc1nc2ncc(CNc3ccc(C(=O)NC(CCC(=O)NC(CCC(=O)NC(CCC(=O)NC(CCC(=O)NC(CCC(=O)O)C(=O)O)C(=O)O)C(=O)O)C(=O)O)C(=O)O)cc3)nc2c(=O)[nH]1 (stereo not given)
inactive: SK-MEL-2 melanoma 118% | EKVX NSCLC 95.9% | SN12C renal 101% | TK-10 renal 119% | ACHN renal 110% | CAKI-1 renal 89.7% | A498 renal 116% | CCRF-CEM leukemia 102% | MOLT-4 leukemia 107%

Clc1ccc(-n2ncc3c(NCCCN4CCOCC4)ncnc32)cc1
inactive: SK-MEL-2 melanoma 108% | EKVX NSCLC 92.9% | SN12C renal 99.1% | UO-31 renal 79.6% | TK-10 renal 107% | CAKI-1 renal 107% | CCRF-CEM leukemia 94.4% | MOLT-4 leukemia 97.7%

CC(C)(C)c1ccc(O)c(Br)c1
active: CCRF-CEM leukemia 7.22%
inactive: SK-MEL-2 melanoma 126% | SN12C renal 94.6% | UO-31 renal 86.5% | TK-10 renal 111% | ACHN renal 104% | CAKI-1 renal 96.4% | A498 renal 73.4% | MOLT-4 leukemia 112%

Cc1nc([N+](=O)[O-])c(Sc2nncc(-c3ccccc3)n2)n1C
active: CAKI-1 renal -3.06%
inactive: SK-MEL-2 melanoma 95.4% | EKVX NSCLC 79.7% | SN12C renal 86.8% | UO-31 renal 60.3% | TK-10 renal 74.4% | CCRF-CEM leukemia 45.1% | MOLT-4 leukemia 65.7%

Cc1cc2nc(CC(=O)c3ccncc3)c(=O)[nH]c2cc1C
inactive: SK-MEL-2 melanoma 115% | EKVX NSCLC 56.1% | SN12C renal 84.7% | TK-10 renal 107% | ACHN renal 93.6% | CAKI-1 renal 82.9% | A498 renal 98.4% | CCRF-CEM leukemia 93.6% | MOLT-4 leukemia 104%

COc1cc(NC(=O)C2=C(C)NC(C)=C(C(=O)Nc3cc(OC)c(Cl)cc3OC)C2c2cccc([N+](=O)[O-])c2)c(OC)cc1Cl
inactive: SK-MEL-2 melanoma 10.2% | EKVX NSCLC 28.7% | SN12C renal 32.2% | TK-10 renal 70.6% | ACHN renal 29.2% | CAKI-1 renal 21.4% | A498 renal 75.3% | CCRF-CEM leukemia 12.3% | MOLT-4 leukemia 10.3%

Cc1c(O)ccc(SC#N)c1C
inactive: SK-MEL-2 melanoma 103% | EKVX NSCLC 121% | SN12C renal 95.3% | TK-10 renal 107% | ACHN renal 103% | CAKI-1 renal 98.5% | A498 renal 127% | MOLT-4 leukemia 97.5%

N#C/C(=N\Nc1ccc(Cl)cc1)C(=O)C1CC1
inactive: SK-MEL-2 melanoma 11.8% | EKVX NSCLC 32.2% | SN12C renal 41.4% | TK-10 renal 52.9% | ACHN renal 69.1% | CAKI-1 renal 49.1% | A498 renal 43.4% | CCRF-CEM leukemia 64.3% | MOLT-4 leukemia 79.8%

COc1ccc2c(c1OC)OCC(CN(C)C)C2=O (stereo not given)
inactive: SK-MEL-2 melanoma 112% | SN12C renal 98.5% | TK-10 renal 90.7% | ACHN renal 54.2% | CAKI-1 renal 94.4% | A498 renal 104% | CCRF-CEM leukemia 60% | MOLT-4 leukemia 61.1%
active: UO-31 renal -72.5%

CC/C(=C(/CC)c1ccc(O)cc1)c1ccc(O)cc1
inactive: SK-MEL-2 melanoma 54.6% | EKVX NSCLC 64.7% | SN12C renal 76% | UO-31 renal 73.2% | ACHN renal 67.8% | CAKI-1 renal 45.8% | A498 renal 81.4% | CCRF-CEM leukemia 48.8% | MOLT-4 leukemia 39.9%

CCCCCCCCCCCCCCCc1ccc(C(=O)C[n+]2ccccc2)cc1
active: SK-MEL-2 melanoma -80.9% | EKVX NSCLC -51.6% | SN12C renal -60.7% | UO-31 renal -97.2% | ACHN renal -49.3% | CCRF-CEM leukemia -62.1% | MOLT-4 leukemia -76.3%
inactive: A498 renal 41.1%

CC1(C)N=c2cc3c(cc2N1c1ccc(Cl)cc1)=Nc1ccccc1N3c1ccc(Cl)cc1
inactive: EKVX NSCLC 52.9% | SN12C renal 75.7% | TK-10 renal 65.2% | CAKI-1 renal 44.2%
active: SK-MEL-2 melanoma -1.35% | UO-31 renal -37.1% | CCRF-CEM leukemia -25.3% | MOLT-4 leukemia -32.2%

Cc1cc(I)nc2ccccc12
inactive: SK-MEL-2 melanoma 110% | SN12C renal 109% | UO-31 renal 91.7% | TK-10 renal 113% | ACHN renal 107% | CAKI-1 renal 98.7% | A498 renal 117% | CCRF-CEM leukemia 92.2% | MOLT-4 leukemia 101%

O=C1C=CC(=O)N1C1CCCCCCCCCCC1
active: CCRF-CEM leukemia -11% | MOLT-4 leukemia 6.51%
inactive: SK-MEL-2 melanoma 84.2% | SN12C renal 82.9% | UO-31 renal 60.4% | TK-10 renal 71.5% | ACHN renal 50.1% | CAKI-1 renal 43.5% | A498 renal 113%

CN(C)c1ccc(C(=C2C=CC(=[N+](C)C)C=C2)c2ccc(N(C)C)cc2)cc1
active: SK-MEL-2 melanoma -57.8% | EKVX NSCLC -44% | SN12C renal -67% | UO-31 renal -97.9% | ACHN renal -95.9% | CAKI-1 renal -27.5% | A498 renal -91% | CCRF-CEM leukemia -16.6% | MOLT-4 leukemia -11.4%

OC(Cc1cc(CC(O)(C(F)(F)F)C(F)(F)F)nc(CC(O)(C(F)(F)F)C(F)(F)F)c1)(C(F)(F)F)C(F)(F)F
inactive: EKVX NSCLC 16% | TK-10 renal 22.1%
active: SK-MEL-2 melanoma -28.3% | SN12C renal 4.86% | UO-31 renal 6.74% | CAKI-1 renal 4.5% | A498 renal -18.8% | CCRF-CEM leukemia 7.23% | MOLT-4 leukemia -8.17%

NCC(=O)NC(CC(=O)O)C(=O)O (stereo not given) (H-Gly-[ξD]-OH)
inactive: SK-MEL-2 melanoma 111% | EKVX NSCLC 94.7% | SN12C renal 99% | TK-10 renal 97.7% | ACHN renal 106% | CAKI-1 renal 89.8% | A498 renal 105% | CCRF-CEM leukemia 79.3% | MOLT-4 leukemia 109%

CCCCCCCCCCCC[S+](C)CC(=O)[O-] (stereo not given)
inactive: SK-MEL-2 melanoma 51.7% | EKVX NSCLC 22.2% | SN12C renal 13.7% | TK-10 renal 20.6% | ACHN renal 61.4% | CAKI-1 renal 38.7% | CCRF-CEM leukemia 11.9% | MOLT-4 leukemia 32.9%

CCCCC(C=O)(C=C=C(C)C)CC (stereo not given)
inactive: SK-MEL-2 melanoma 111% | SN12C renal 102% | UO-31 renal 93.4% | TK-10 renal 104% | ACHN renal 99.3% | CAKI-1 renal 98.2% | A498 renal 82% | CCRF-CEM leukemia 88.5% | MOLT-4 leukemia 97%
